Source: PubChem BioAssay (The Scripps Research Institute Molecular Screening Center)
An excerpt weighted towards active compounds, which were near 0.84% of everything screened.
PPARg SRC-1 ag: PPARgamma agonists recruiting SRC-1 coactivator, primary screen, biochemical; Peroxisome proliferator-activated receptor gamma (Homo sapiens), P37231; 200,000 tested, 0.41% active; PPARgamma-SRC-1 coactivator recruitment biochemical assay; activation, % at 8 µM; in the data active means activation above about 19%;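 further: 0% = DMSO and 100% = reference agonist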
Target sequence (P37231 whole entry, looked up): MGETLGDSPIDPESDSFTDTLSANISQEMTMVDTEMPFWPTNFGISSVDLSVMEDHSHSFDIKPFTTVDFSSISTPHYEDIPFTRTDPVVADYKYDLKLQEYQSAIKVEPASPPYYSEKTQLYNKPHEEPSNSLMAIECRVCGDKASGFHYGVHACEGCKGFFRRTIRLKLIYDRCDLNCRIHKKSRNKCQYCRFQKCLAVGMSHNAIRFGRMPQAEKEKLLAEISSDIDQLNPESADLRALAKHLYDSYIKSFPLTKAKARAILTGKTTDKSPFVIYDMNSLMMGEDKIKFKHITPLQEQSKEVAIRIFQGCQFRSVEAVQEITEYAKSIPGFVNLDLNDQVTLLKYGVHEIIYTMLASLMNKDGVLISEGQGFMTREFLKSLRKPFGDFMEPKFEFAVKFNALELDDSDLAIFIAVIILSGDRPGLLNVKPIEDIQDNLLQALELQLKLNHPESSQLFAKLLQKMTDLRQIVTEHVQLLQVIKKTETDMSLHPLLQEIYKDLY
SRC3 TRFRET art: TR-FRET detection interference compounds, artefact control for PPARgamma SRC-3 recruitment agonists, biochemical, TR-FRET ratio. TR-FRET artefact counter-screen, PPARgamma/SRC-3 format; hits give high values. 99,000 tested, 0.39% active. TR-FRET ratio at 8 µM. AID 1048, 2008
PPARg SRC-3 ag: PPARgamma agonists recruiting SRC-3 coactivator, primary screen, biochemical; biochemical PPARgamma/SRC-3 coactivator recruitment assay; 200,000 tested, 0.26% active; activation, % at 8 µM; Peroxisome proliferator-activated receptor gamma (Homo sapiens), P37231; in the data active means activation above about 23%;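 further: 0% = DMSO and 100% = reference agonist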
SRC1 TRFRET art: TR-FRET detection interference compounds, primary screen, artefact control for PPARgamma SRC-1 recruitment agonists, biochemical, TR-FRET emission ratio; TR-FRET detection artefact counter-screen; hits give high values; TR-FRET ratio at 8 µM; 99,000 tested, 0.34% active; AID 1051, 2008; in the data active means TR-FRET ratio above about 2300
PPARg SRC2 recr: agonists of PPARg-SRC-2 recruitment, primary screen, biochemical, HTS; Peroxisome proliferator-activated receptor gamma (Homo sapiens), P37231; 200,000 tested, 0.34% active; PPARgamma LBD-SRC-2 recruitment; activation, % at 8 µM; AID 1032, 2008; in the data active means activation above about 22%;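 further: 0% = vehicle and 100% = reference agonist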
SRC2 TRFRET art: TR-FRET signal artefacts, primary screen, artefact control for PPARgamma SRC-2 agonist project, biochemical. TR-FRET artefact counter-screen; hits give high values. TR-FRET ratio at 8 µM. 200,000 tested, 0.4% active. AID 1049, 2008
Starred values were filed as active, the others as inactive; . = no result given. Unless noted, no stated cut-off is given here; in the data, active means TR-FRET ratio above about 2000; inactive means the rest.

SMILES	PPARg SRC-1 ag	SRC3 TRFRET art	PPARg SRC-3 ag	SRC1 TRFRET art	PPARg SRC2 recr	SRC2 TRFRET art
COc1ccc2c(C)cc(SCC(=O)c3ccc4c(c3)OCO4)nc2c1	13	.	15	.	-3	3035*
COc1ccc(/C(N)=N/OC(=O)CN(C)S(=O)(=O)c2ccccc2)cc1	0	1502	5	1709	6	1684
Cc1ccccc1-n1c(O)c(/C=N/N2CCCCC2c2cccnc2)c(=O)[nH]c1=O (stereo not drawn)	1	1641	-1	1551	-4	1554
CCS(=O)(=O)Nc1ccc(-c2nnc(SCC(=O)c3cccc(OC)c3)o2)cc1	6	.	2	.	7	1712
Cn1cc(/C=N/n2cnc3sc4c(c3c2=O)CCCC4)c2ccccc21	7	.	10	.	2	1972*
COc1cc(OC)cc(-c2cc3nc(C)cc(N4CCN(C(=O)c5ccco5)CC4)n3n2)c1	6	.	13	.	0	1447
Cc1ccc(S(=O)(=O)N2CCCN(c3nc4cc(C)ccc4cc3C#N)CC2)cc1	-4	.	11	.	-5	3009*
N#Cc1ccccc1CSc1nc2ncc(Br)cc2[nH]1	4	1759	3	1936	16	1754
COC(=O)c1cccc(NC(=O)/C=C/c2cccc([N+](=O)[O-])c2)c1	-4	.	-4	.	0	1465
COc1ccc(-c2ccc(C#N)c(SCC(=O)NCCc3ccccc3)n2)cc1OC	1	1706	2	1821	11	2078*
Cc1ccc(S(=O)(=O)NC(=O)COc2ccccc2)cc1	21*	1472	6	2230	0	1758
O=C(CSc1ncnc2c1nnn2Cc1ccccc1F)N1CCN(c2ccccc2)CC1	3	.	-4	.	67*	2938*
CCCCC(=O)Nc1nc2ccc3nc(C)sc3c2s1	-4	.	0	.	7	1978*
Cc1c(N=Nc2ccc(O)cc2)c(=O)n(-c2ccccc2)n1C	12	2164*	3	2013	3	1632
CC(C)N(C)C(=O)C(=O)c1cccn1-c1cccc(Cl)c1C#N	8	1624	6	2315*	7	1459
Cc1c(C(=O)N2CCCC2)oc2c1-c1[nH]ncc1CC2	3	1620	2	1726	-2	1371
Cc1ccc(-n2c(C)cc(C(=O)COc3c(CO)cc(F)cc3CO)c2C)cc1C	0	1503	5	2057	22*	1818
O=C(CCCCCn1c(=S)[nH]c2ccc(N3CCOCC3)cc2c1=O)NCc1ccccc1Cl	7	3063*	13	1939	9	1729
CC(C)c1c(C#N)c(N)nc(SCC(=O)c2cc3ccccc3oc2=O)c1C#N	8	1619	-6	1872	10	1505
Cc1ccccc1NC(=O)c1c(C)nc(SCC(=O)OCc2ccccc2)c(C#N)c1-c1ccc(F)cc1	1	1628	-5	1564	-2	1588
COc1ccc(CCN(Cc2nc3ccccc3c(=O)[nH]2)C(=O)c2ccco2)cc1OC	20*	.	-1	.	-1	1517
CCCCOc1[nH]c2nc(-c3ccco3)n(Cc3ccco3)c(=N)c2c1C#N	5	.	-1	.	4	1469
Cc1cc(C)nc(SCC(=O)Nc2nonc2N)n1	-4	1526	0	1837	-1	1461
CCn1c(=O)cc(OCC(=O)N2CCCC2)c2ccccc21	9	.	4	.	2	1703
N#Cc1c(NC(=O)c2ccccc2Cl)n(Cc2ccccc2)c2nc3ccccc3nc12	21*	1498	62*	1811	13	1663
Cc1cc(C)c(S(=O)(=O)Nc2c(C)[nH]c(=O)[nH]c2=O)c(C)c1	6	.	1	.	6	1492
OCCN=C1CCCc2c1[nH]c1ccc(Br)cc21	19*	.	12	.	14	1789
CSC1=NC2(CC(c3ccccc3)Oc3cc(O)ccc32)CC(C)(C)N1 (stereo not drawn)	4	.	29*	.	12	1633
Cc1c(Cl)cccc1NC(=S)NN1CCOCC1	-6	.	-4	.	-2	1511
